# Assay outcomes deposited in PubChem by National Center for Advancing Translational Sciences (NCATS).
# HCV inhibitor – blocks hepatitis C virus; Huh7.5.1 HCVcc-Cre infection, luciferase reporter, 44 h; 340,000 tested, 3.4% active; AID 651820; Potency, µM (highest dose often 41.8 µM), inactives show top-dose activity change, negative = inhibition, usual class: inhibitors; further: potency means the concentration at half of the fitted maximal effect; on the % scale 0 is the no-effect control and ±100 the full control effect
#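 Seed cells (1,000/well) for 4 h; treat with compound and infect with HCVcc-Cre, moi about 0.5. Incubate 44 h, then detect luciferase activity.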
# SARS PLP yeast – SARS-CoV PLP inhibition in yeast; S. cerevisiae expressing SARS-CoV PLpro, growth rescue; Potency, µM (highest dose often 32.9 µM), inactives show at the top dose activity, positive = growth rescue, usual class: activators; 330,000 tested, 0.19% active; AID 485353; calls by dose curve; further: potency means the concentration at half of the fitted maximal effect; 0% is about no effect; nearly all actives have a fitted effect of over 55% in size
# Sm TGR inh – S. mansoni TGR enzyme inhibition; Q962Y6; purified TGR, DTNB reduction, TNB absorbance 405 nm; Potency, µM (doses to about 114 µM), inactives show at the highest dose activity change, negative = inhibition, most hits filed as inhibitors; 360,000 tested, 3% active; AID 485364; further: potency means the concentration at half of the fitted maximal effect; on the % scale 0 is the no-effect control and ±100 the full control effect; nearly all actives have a fitted effect of over 60% in size
#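 TGR 20 nM + NADPH 100 uM (dispensed conc.), cpd preinc 15 min RT; start with NADPH (500 uM addition) then DTNB (15 mM addition). Kinetic TNB absorbance, 405 nm filter. Four-parameter Hill fit across titration.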
# HCMV antiviral – inhibitors of human cytomegalovirus | 410,000 tested, 4.5% active | HFF cells, HCMV-luciferase reporter, 72 h; hits give low values | activity change, negative = inhibition, % at 57.5 µM; in the data active means activity change below about -60%; inconclusive means no clear call, values can overlap the other calls; inactive means above about -39%; further: on the % scale 0 is the no-effect control and ±100 the full control effect
#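 Two compound doses tested in HFFs infected with HCMV-luciferase, MOI 1 PFU/cell, 72 h at 37C. Lysate luminescence read with OneGlo; data normalized against buffer-only and 10uM Salinomycin inhibitor controls.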
# Pf growth 48h – inhibits P. falciparum growth in the first generation, 48 h; P. falciparum luciferase growth in erythrocytes, 48 h; 310,000 tested, 5.9% active; AID 504832; Potency, µM (series often up to 28.7 µM), inactives show at the top dose activity change, negative = inhibition, hits mostly inhibitors; further: potency means the concentration at half of the fitted maximal effect; on the % scale 0 is the no-effect control and ±100 the full control effect
#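 Erythrocytes infected with P. falciparum carrying an integrated firefly luciferase reporter (2% hematocrit, 0.1% parasitemia final) were exposed to compounds in RPMI 1640 with 0.5% Albumax at 37 C, 5% CO2. Growth inhibition was scored as reduced luminescence.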
# Pf growth 96h – P. falciparum growth inhibition at 96 hours | P. falciparum luciferase reporter growth, 96 h | 320,000 tested, 6.9% active | Potency, µM (series often up to 28.7 µM), for the others: top-dose activity change, negative = inhibition, usual class: inhibitors; further: potency means the concentration at half of the fitted maximal effect; on the % scale 0 is the no-effect control and ±100 the full control effect
#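 Delayed-death screen, second-generation endpoint: infected erythrocytes, 2% hematocrit, 0.05% parasitemia final; 96 hours at 37 C, 5% CO2; luciferase detection reagent; luminescence decrease equals reduced growth.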
# An asterisk follows results filed as active; ? = inconclusive; . = no result given; ! = not active in a repeat; [ ] = dose if it differs, or a comment. Most compounds without a hit are left out; they make up all but 15% or so of the library. Unless noted, the call rests on the fitted dose curve; in most records, active means well fitted curve in the direction sought with a large enough effect; inconclusive means small, poorly fitted or top-dose-only effect, or another doubt; inactive means no such curve, though single readings can be large; an effect the other way counts as inactive or inconclusive.
SMILES,HCV inhibitor,SARS PLP yeast,Sm TGR inh,HCMV antiviral,Pf growth 48h,Pf growth 96h
Cc1cc2c(cc1C)NC(c1c(C)n(C)n(-c3ccccc3)c1=O)C1=C(CC(C)(C)CC1=O)N2 (stereo unspecified),-19%,-4%,?,46,?,10µM*
O=C(C(=O)N(C1CCCCC1)C1CCCCC1)c1ccccc1,.,.,.,-29,.,.
COc1ccc2c(c1)cc1c(=O)n(CC(=O)NC3CC3)nc(C)n12,.,.,5%,11,.,.
COc1ccc(N/C=C(\C=C\C#N)S(=O)(=O)c2ccccc2)cc1,6%,-1%,6.3µM*,-5,6%,-8%
CCCNC(=O)c1cc(C2CCCN(C(=O)c3ccccc3)C2)on1 (stereo unspecified),.,.,.,45,.,.
CCCCn1c(N)c(N(CCOC)C(=O)CSc2nc3ccc(C)cc3[nH]2)c(=O)[nH]c1=O,15%,-1%,5%,-38,?,9.3µM*
O=C(NCc1cccnc1)C1c2ccccc2C(=O)N1Cc1ccco1 (stereo unspecified),-8%,1%,35µM*,11,10%,.
COc1ccccc1N1CCNC(C)C1=O (stereo unspecified),7%,.,-14%,10,46%,?
COc1ccccc1C(=O)NCCC(=O)Nc1ccc(S(=O)(=O)Nc2ncccn2)cc1,7%,1%,-4%,-25,?,-28%
O=C(c1ccco1)N1CCN(C(=O)c2ccc(Cn3cc(Br)cn3)o2)CC1,8%,4%,40µM*,35,.,?
O=C(NCc1ccc2c(c1)OCO2)c1ccc(S(=O)(=O)N2CCCCC2)cc1,-22%,2%,-3%,-3,-7%,.
Oc1ccc(CNc2cccc(F)c2F)c2cccnc12,.,2%,0.11µM*,.,10µM*,?
Cc1ccc(NS(=O)(=O)c2ccc3c(c2)NC(=O)CCS3)c(C)c1,-12%,17%,-7%,0,2.6µM*,10µM*
Cc1ccccc1NC(=O)C1C2CCCC1C2c1ccccc1 (stereo unspecified),-9%,3%,-1%,-23,-18%,?
Cc1cccc(NC(=O)CCN2CCCC(C)C2)c1 (stereo unspecified),-5%,-6%,0%,22,24%,-7%
OC(c1ccccc1)c1nc(-c2ccc(Cl)cc2)cs1 (stereo unspecified),.,.,.,6,.,.
c1ccc2c(c1)nc(Nc1ccc3c(c1)OCO3)c1nnnn12,12%,-8%,0%,-78*,10µM*,65%
C#CCNC(=O)C1=C[C@@H](C2CCCCC2)C[C@@H](OCCCCO)O1,-4%,0%,13µM*,-15,?,?
COc1ccc(CCNC(=O)c2cccnc2)cc1,-2%,-9%,-4%,18,6%,.
Cc1c(C(=O)NCc2cccnc2)oc2ccc(S(=O)(=O)N3CCCCCC3)cc12,11µM*!,-2%,3%,-20,9.3µM*,7%
COc1cccc(C(c2nnnn2Cc2ccccc2)N2CCN(C3CCCC3)CC2)c1OC (stereo unspecified),-7%,0%,-2%,-21,-5%,2.3µM*
Cc1occc1C(=O)NCCc1cccc(Cl)c1,3%,-30%,0%,31,.,94%
COc1cccc(C=NCCCN=Cc2cccc(OC)c2O)c1O,7%,0%,-10%,76,?,-2%
CCN1CN(Cc2ccco2)CNC1=S,-3%,-6%,-11%,19,-12%,31%
COc1cc([N+](=O)[O-])ccc1NC(=O)NCC1CCN(Cc2ccc(Cl)cc2)CC1,13µM*,-1%,-11%,1,?,?
SMILES,HCV inhibitor,SARS PLP yeast,Sm TGR inh,HCMV antiviral,Pf growth 48h,Pf growth 96h
CC[C@H](NC(=O)CC[C@H]1O[C@@H](n2cnc3c(NC(=O)c4ccccc4)ncnc32)[C@H](O)[C@@H]1O)c1ccccc1,.,.,.,-21,.,.
O=S(=O)(NC1CCCCC1N1CCN(c2cccc(Cl)c2)CC1)c1ccccc1 (stereo unspecified),-25%,-14%,-6%,.,15µM*,-6%
Oc1cc2c(cc1CN1CCN(c3ccccc3F)CC1)OCO2,17%,2%,1µM*,18,9.3µM*,?
COc1ccc(CCNC(=O)CSc2nc(=O)n3cc(C)ccc3n2)cc1OC,-5%,6%,7%,15,28%,47%
O=C1CC(c2ccccc2)CC(O)=C1C=NCCN1CCNCC1 (stereo unspecified),15%,4%,-23%[11.4 µM],32,.,?
CC(C)c1nnc(NC(=O)CCS(=O)(=O)c2nc(-c3cccs3)cc(C(F)(F)F)n2)s1,4%,5%,20µM*,43,28%,0.74µM*
Cc1ccc2oc3c(c(=O)c2c1)C(c1cccc(O)c1)N(Cc1ccccc1Cl)C3=O (stereo unspecified),.,.,-5%,-74*,.,.
CC(C)(C)OC(=O)N1CCC(NC(=O)c2ncn(Cc3ccccc3)c2C(=O)NC2CCN(C(=O)OC(C)(C)C)CC2)CC1,-20%,0%,-3%,101,5.2µM*,?
CCOc1ccc(-c2csc(NC(=O)c3cccc(N4C(=O)CCC4=O)c3)n2)cc1,-9%,0%,7%,49,-10%,3%
Cc1ccc(SCc2cc(=O)[nH]c(Nc3nc(C)c4cccc(C)c4n3)n2)cc1,.,7%,4%,65,?,?
COc1ccc(CC(=O)Nc2cccc(-c3csc(C)n3)c2)cc1,?,3%,-28%,-14,6%,.
CCOc1cc(NC(=O)c2ccccn2)c(OCC)cc1NC(=O)c1ccccc1,-4%,0%,1%[57.1 µM],-64*,-14%,43%
CCOc1cc(CNCCO)cc(Br)c1OCc1ccc(Cl)cc1,13µM*,-7%,3%,-99*,?,12µM*
CCOc1cc(C=O)ccc1OCCn1c([N+](=O)[O-])cnc1C,12%,-3%,4%,48,-13%,5%
Cc1ccc(S(=O)(=O)c2nc(Cc3ccccc3)oc2N2CCOCC2)cc1,11%,8%,0.79µM*,15,1%,79%
COc1ccc(C(CNC(=O)c2ccco2)N2CCCC2)cc1 (stereo unspecified),?,6%,-16%,0,69%,97%
Cc1c(Cl)cccc1NC(=O)N1CCC(CN2CCOCC2)CC1,.,.,-1%,9,.,.
